In the supplement of paper PMC6555819:

system: PXR:RXRa (NR concentration 270 nM, RXRa partner concentration 90 nM); assay: PBM binding z-score (relative to random genomic background probes); higher = stronger binding; sequences stand for … in GC…GCGATTGACAGCGTAGAATGAAGG
In short: (§1)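 Ligand-free nuclear receptor dimers were applied to custom Agilent 4×180K protein-binding microarrays whose double-stranded probes carried direct-repeat seeds, single-nucleotide variants, half-site ablations and random human genomic background sequences in 34-nt variable regions. Incubation lasted 1 h. Binding z-scores were computed against the random background probes from regression-normalized fluorescence.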

Point of comparison: CGAACGAGGGCATGAGTTGACAGCAAATGCCGAT, PBM binding z-score 0.679. Against it:
- TGAATGAGGTTATAAGATCAGGCAACGTTGCAAA — higher, 0.75
- CGAACTGGGTCATTGACAGGACAGTGAATAGTAA — higher, 1.41
- GCTGCTAGGCCAACTGATGGTCAGCTAAAGCTCG — lower, -0.987
- TCTAGTTGGTCACGGAGGTCACACACGACGGGTA — higher, 4.41
- CGTCCAAGGTCAATGCTAGGACAGTGAAAGCATT — higher, 3.22
- CAAACTAGGTCAGAACAGGACAGTGAAGGATGAT — higher, 1.06
- ATCTCTAGGAAACAAGTTCAGTGAAAGAGAGGAC — higher, 1.24
- AGTCAAAGTTCATCTAGGTAACTTAAGATATGCT — higher, 5.28
- TCTAGTTGGTCACGGAGGTCACCCACGACGGGTA — higher, 4.61
- CAAACTAGGTCACGAAAGGTCAATGTCGAATGAC — higher, 6.78
- ATAGACAGGTGAGTGAAGGTAACTCAGCTGGACG — lower, 0.352
- CCCACTGGGCCAAGGTCATTGATCAGTCAAAGCA — higher, 3.5
- ATATGTAGGTTGTCGGGTCATTCAGTTTGCGCAT — higher, 3.63
- ACTAGCAGGCCAAGTTTGGGTCACTTAAACAAAG — lower, 0.603
- GGAACGAGGGCAAGTTGATAGCAGAGTTTGATGG — higher, 0.937
- GCGACTGGAGCATCAGCAGGTTACCATAACTTAA — lower, -0.228
- AATACAGGGTCACAAGGCCAGAGTAGGTACGAAT — higher, 4.03

system: PXR homodimer (NR concentration 270 nM); assay: as above
In short: as §1

Point of comparison: CGAACTAGGTCATTGGCAGGACAGTGAATAGTAA, PBM binding z-score -0.0888. Against it:
- TCAATGAGGTTAAAGATCAGGGAACGTGGCGTCG — higher, -0.0283
- TAGCTTAGGTCATTGGGCCAGTATAGTACGCATC — higher, 0.132
- GGAACCAGGGCAAGTTGATAGCAGAGTTTGATGG — higher, 0.742
- TTACCAAGATGAAGGTCGTTGATCCCTCTGTAGA — higher, -0.0787
- TCTTGTAGATCAAGCAGGTTAAGAACGCCTGAGT — higher, 0.197
- TGAATGAGGTTAAAGATCAGGGCACGTGGCGTCG — higher, 0.062
- ATCTCTAGGTAAGACTCCGTTCAGTGAAGAACGC — higher, 0.0511
- CCAGACAGGTAAAAGGTAACTCAGTCTGGTACGC — higher, 0.0427
- TCATATAGGTAAAAGGTGAAATTCGGTGTGGTAA — higher, 1.11
- GGAACGAGGACAAGTTGATAGCAGAGTTTGATGG — higher, 0.0308
- TCGAGTAGGTTTGTCGGGGCATTCAGCCAACATA — lower, -0.236
- GATACAGGGTCAGCTAGAGGCCAGAGTGTGGAAA — higher, 0.00381
- TAGCCAAGGTCATGGGCCAGTATACCACGCGAAC — higher, 0.572
- GCTAGTTGGTGAGTAAAAGGTCACACACCGGTCG — higher, 0.986
- CCTACTGGGCCATCAGATCATTGATATCAACGTT — lower, -0.238
- TAGCCTAGGTCATCCGGGCCAGTATAGTGTCGGC — higher, 0.0405
- CGTCCAAGGTCAAAGGACAGTGAAGAGATGACGG — higher, 0.957
- TCACGGAGGACACGAAAGGTCAGAGCTCGACATC — higher, 0.408
- AATGCAGGGTCACTAGGCCAGAGTAGGTACGAAT — higher, 0.127
- TCATATAGGTAATACAGGTGAAGGTCGGCATCTA — higher, 0.89
- AGAATGAGGTTAAGATCAGTGAAACAGAATACAT — lower, -0.347
- TGAATGAGGTTATAAGATCAGGCAACGTTGCAAA — lower, -0.349
- CGAACGAGGGCATGAGTTGACAGCAAATGCCGAT — higher, 0.0292
- CGAACTGGGTCATTGACAGGACAGTGAATAGTAA — higher, 0.347
- GCTGCTAGGCCAACTGATGGTCAGCTAAAGCTCG — lower, -0.793
- TCTAGTTGGTCACGGAGGTCACACACGACGGGTA — higher, 1.8
- CGTCCAAGGTCAATGCTAGGACAGTGAAAGCATT — higher, 0.241
- CAAACTAGGTCAGAACAGGACAGTGAAGGATGAT — higher, 0.211
- ATCTCTAGGAAACAAGTTCAGTGAAAGAGAGGAC — higher, 1.82
- AGTCAAAGTTCATCTAGGTAACTTAAGATATGCT — higher, 7.67
- TCTAGTTGGTCACGGAGGTCACCCACGACGGGTA — higher, 1.6
- CAAACTAGGTCACGAAAGGTCAATGTCGAATGAC — higher, 1.92
- ATAGACAGGTGAGTGAAGGTAACTCAGCTGGACG — higher, 0.0205
- CCCACTGGGCCAAGGTCATTGATCAGTCAAAGCA — higher, 1.12
- ATATGTAGGTTGTCGGGTCATTCAGTTTGCGCAT — higher, 8.53
- ACTAGCAGGCCAAGTTTGGGTCACTTAAACAAAG — lower, -0.404
- GGAACGAGGGCAAGTTGATAGCAGAGTTTGATGG — higher, 0.84
- GCGACTGGAGCATCAGCAGGTTACCATAACTTAA — lower, -0.687
- AATACAGGGTCACAAGGCCAGAGTAGGTACGAAT — higher, 0.719
